Screening results deposited in PubChem BioAssay by several laboratories.
HGIII-sPLA2 inh – Blocks human group III sPLA2 activity | QFRET BODIPY PC-A2 liposome hydrolysis, fluorescence | AID 743126 | inhibition, % at 12.2 µM | 370,000 compounds, 0.56% hits;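 active means inhibition above mean plus 3 SD of compounds lying within the high and low control bounds, cut at about 19% in these data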
ARNT TACC3 PPI – ARNT/TACC3 interaction disruption; AlphaScreen His-ARNT PAS-B/GST-TACC3 binding, luminescence; TACC3 fragment carries E629A point mutation; inhibition, % at 9.99 µM; 390,000 compounds, 0.66% hits; AID 623870;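 active means mean inhibition of replicates at least 50% and at least half of replicates each reaching 50%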
Rin1 Abl inh – blocks binding of human Rin1 to Abl. P00519+Q13671. TR-FRET Rin1/Abl binding, biochemical. inhibition, % at 7.35 µM. 360,000 compounds, 0.4% hits. AID 588664; in the data active means inhibition above about 5%, passing the limit was not always enough
Target sequence (P00519 whole entry, looked up): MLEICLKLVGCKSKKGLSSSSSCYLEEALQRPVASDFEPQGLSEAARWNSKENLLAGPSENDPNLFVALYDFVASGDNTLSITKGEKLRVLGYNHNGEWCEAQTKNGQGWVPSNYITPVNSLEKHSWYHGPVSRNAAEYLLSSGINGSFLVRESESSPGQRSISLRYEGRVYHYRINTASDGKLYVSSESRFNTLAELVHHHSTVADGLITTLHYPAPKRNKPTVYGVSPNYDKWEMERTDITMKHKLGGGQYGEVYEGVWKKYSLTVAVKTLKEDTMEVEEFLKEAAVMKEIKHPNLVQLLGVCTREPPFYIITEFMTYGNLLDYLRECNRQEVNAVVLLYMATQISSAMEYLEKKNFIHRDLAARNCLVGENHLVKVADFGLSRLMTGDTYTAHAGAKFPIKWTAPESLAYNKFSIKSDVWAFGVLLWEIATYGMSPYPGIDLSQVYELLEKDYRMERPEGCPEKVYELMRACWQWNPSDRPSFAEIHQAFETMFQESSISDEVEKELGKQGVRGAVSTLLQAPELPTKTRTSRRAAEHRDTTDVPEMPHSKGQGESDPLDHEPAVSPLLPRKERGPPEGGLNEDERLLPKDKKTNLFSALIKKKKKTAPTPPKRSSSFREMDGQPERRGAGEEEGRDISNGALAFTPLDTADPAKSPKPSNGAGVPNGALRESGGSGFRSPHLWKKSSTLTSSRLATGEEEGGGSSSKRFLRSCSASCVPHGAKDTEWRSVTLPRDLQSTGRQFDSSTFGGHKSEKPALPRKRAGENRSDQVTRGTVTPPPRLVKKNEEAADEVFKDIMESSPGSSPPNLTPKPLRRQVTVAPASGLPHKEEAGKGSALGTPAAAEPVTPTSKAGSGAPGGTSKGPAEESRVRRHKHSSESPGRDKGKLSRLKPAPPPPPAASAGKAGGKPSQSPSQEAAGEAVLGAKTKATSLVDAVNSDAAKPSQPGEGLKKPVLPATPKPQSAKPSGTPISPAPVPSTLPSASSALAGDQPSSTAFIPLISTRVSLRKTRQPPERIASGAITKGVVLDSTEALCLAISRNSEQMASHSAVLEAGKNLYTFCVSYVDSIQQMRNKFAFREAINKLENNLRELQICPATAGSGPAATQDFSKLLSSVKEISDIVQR
Target sequence (Q13671 whole entry, looked up): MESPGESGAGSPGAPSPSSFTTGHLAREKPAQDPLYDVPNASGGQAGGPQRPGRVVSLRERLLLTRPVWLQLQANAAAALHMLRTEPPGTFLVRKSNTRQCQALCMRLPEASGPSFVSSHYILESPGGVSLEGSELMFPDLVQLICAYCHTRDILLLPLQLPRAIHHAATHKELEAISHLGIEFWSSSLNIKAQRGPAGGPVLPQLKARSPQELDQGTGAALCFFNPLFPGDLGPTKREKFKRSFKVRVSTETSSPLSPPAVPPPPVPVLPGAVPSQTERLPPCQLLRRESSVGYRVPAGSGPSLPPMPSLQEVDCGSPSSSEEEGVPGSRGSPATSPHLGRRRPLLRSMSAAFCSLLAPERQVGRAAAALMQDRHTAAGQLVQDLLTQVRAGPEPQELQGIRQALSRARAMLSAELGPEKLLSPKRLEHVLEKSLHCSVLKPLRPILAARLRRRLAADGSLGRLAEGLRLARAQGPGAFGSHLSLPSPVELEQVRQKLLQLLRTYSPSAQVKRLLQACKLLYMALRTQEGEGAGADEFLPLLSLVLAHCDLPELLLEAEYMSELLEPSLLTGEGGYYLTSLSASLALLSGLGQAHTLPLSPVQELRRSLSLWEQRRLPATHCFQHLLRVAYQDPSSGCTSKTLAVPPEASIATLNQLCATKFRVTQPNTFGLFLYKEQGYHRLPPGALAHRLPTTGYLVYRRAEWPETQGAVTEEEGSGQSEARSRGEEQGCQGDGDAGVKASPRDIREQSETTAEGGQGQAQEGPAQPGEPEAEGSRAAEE
AI-2 QS modul – Vibrio harveyi AI-2 quorum sensing modulation; Vibrio harveyi JMH597 AI-2 luminescence/OD600 ratio, 9 h; hits give low values; strain lacks LuxN and CqsS sensors; 0 = neutral-control median; activity change, % at 7.5 µM; 300,000 compounds, 0.4% hits; AID 2094; in the data active means activity change below about -75%, passing the limit was not always enough;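 further: luminescence divided by OD600 gain over 9 h not by final OD600 alone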
Numbers stand for hits; – = inactive; · = not tested or not shown; + = active, no number. A selection: hits, their analogues and other compounds. The true share with any hit is near 1.5%.

SMILES	HGIII-sPLA2 inh	ARNT TACC3 PPI	Rin1 Abl inh	AI-2 QS modul
Cc1nnc(NC(=O)CSc2ccc(-c3ccco3)nn2)s1	–	–	–	–
C#CCOCCOCCOCCNc1nc(N2CCN(C(=O)[C@H](Cc3ccc(O)cc3)n3cc([C@@H](N)C(C)CC)nn3)CC2)nc(N2CCN(C(=O)[C@H](CCCCN)n3cc([C@@H](N)CO)nn3)CC2)n1 (stereo partly drawn)	·	46	–	–
C[C@@H]1CN([C@@H](C)CO)C(=O)c2cc(NC(=O)c3ccncc3)ccc2O[C@H]1CN(C)CC1CCCCC1	·	–	·	·
O=[N+]([O-])c1ccc(O)c(/C=N/NC2=NS(=O)(=O)c3ccccc32)c1	–	71	–	–
CO[C@@H]1CN(C)C(=O)c2ccc(NS(C)(=O)=O)cc2OC[C@H](C)N(CC2CCCCC2)C[C@@H]1C	·	–	·	·
O=C(CNc1ccc2ccccc2c1)N/N=C/c1ccc([N+](=O)[O-])o1	–	–	–	-92
O=c1[nH]c(CN2CCCCC2)ccc1O	–	·	18	·
COc1cccc(-n2nnc(S(=O)(=O)c3ccc(C)cc3)c2N)c1	–	–	–	-92
CC(C)NC(=O)N(C)C[C@H]1OCCCC[C@@H](C)Oc2ccc(NC(=O)CCC(F)(F)F)cc2C(=O)N([C@@H](C)CO)C[C@H]1C	·	–	·	·
C[C@@H]1CN([C@@H](C)CO)C(=O)c2cc(C#Cc3ccc(F)cc3)cnc2O[C@@H]1CN(C)C(=O)Nc1ccc(F)cc1	·	–	·	·
C[C@@H]1CCCCO[C@@H](CN(C)Cc2ccc(Cl)c(Cl)c2)[C@H](C)CN([C@@H](C)CO)C(=O)c2cc(NS(=O)(=O)c3cn(C)cn3)ccc2O1	·	–	·	·
Nc1nc(NC(=O)C(Cl)(Cl)Cl)nn1-c1ccccc1	–	64	–	–
O=S(=O)(Nc1cccc(-c2nc3cccnc3s2)c1)c1cccs1	–	–	–	–
CSc1nccc(-c2nn(-c3ccc(C)cc3)ccc2=O)n1	–	58	–	–
COc1ccc(N=C(N)SCc2ccccn2)cc1	–	55	–	–
Cc1nc2c(=O)[nH]c(=S)n(C)c2nc1C	21	–	–	–
CS(=O)(=O)N1CCc2cc(C(=O)OCC(=O)c3ccccc3)ccc21	–	–	–	-77
O=C(COC(=O)c1ccc(O)cc1O)Nc1ccc2ccccc2c1	–	–	–	·
C[C@H](NC(=O)C[C@H]1CC[C@@H](NC(=O)C2CCOCC2)[C@H](CO)O1)c1ccccc1	·	–	·	·
O=C1C(SCCO)=C(SCCO)C(=O)c2ccccc21	–	–	–	·
O=C(Cc1ccccn1)NCC[C@H]1CC[C@H](NS(=O)(=O)c2ccc(Cl)cc2)[C@H](CO)O1	·	–	·	·
Cc1cc([N+](=O)[O-])nn1CC(=O)N/N=C/c1ccc(O)cc1O	–	71	–	–
O=C(Nc1cccc(Cl)c1)N[C@@H]1CC[C@@H](CCNC(=O)C2CC2)O[C@H]1CO	·	–	·	·
C[C@H]1CN([C@@H](C)CO)C(=O)c2cc(C#Cc3ccccc3F)cnc2O[C@@H]1CN(C)C(=O)C1CCCCC1	·	–	·	·
C#CCOCCOCCOCCNc1nc(N2CCN(C(=O)[C@H](Cc3ccc(O)cc3)n3cc([C@@H](N)C(C)CC)nn3)CC2)nc(N2CCN(C(=O)[C@H](CCCCN)n3cc([C@@H](N)CC(C)C)nn3)CC2)n1 (stereo partly drawn)	·	·	·	–
SMILES	HGIII-sPLA2 inh	ARNT TACC3 PPI	Rin1 Abl inh	AI-2 QS modul
CCOCCCNC(=O)CCCC1=NS(=O)(=O)c2ccccc2N1	–	+	–	–
CCOc1cccc(/C=N/NC(=O)c2cccnc2)c1O	–	55.6	–	–
NNc1nc(-c2ccccc2)c2ccccc2n1	–	–	–	–
CN(C)/C=C1\C(=O)NN=C1c1ccccc1	–	28	–	–
COCCn1c(-c2ccc(OC)cc2)cnc1N	–	45	–	–
Cc1cc(C(=O)Nc2cccc3c2O[C@H](CN(C)S(=O)(=O)c2ccc(F)cc2)[C@H](C)CN([C@H](C)CO)C3=O)n(C)n1	·	–	·	·
COc1cc(/C=N/NC(=O)Cc2ccc(Br)cc2)cc(OC)c1O	–	–	–	–
COc1cc(/C=N/NC(=O)c2cc(C3CC3)[nH]n2)cc(OC)c1OC	–	–	–	–
CCOC(=O)C1=C(CC)OC(N)=C(C#N)C1c1ccc(OC)c(OC)c1OC (stereo not drawn)	–	15	–	–
O=C(N/N=C/c1ccc(O)cc1O)/C(=C/c1ccccc1)CCO	–	70	–	–
CN(C)C(=O)C[C@@H]1C=C[C@@H](NS(=O)(=O)c2ccccc2)[C@H](CO)O1	·	–	·	·
CN(C)c1nc(N/N=C/c2ccccc2O)nc(Nc2ccc(F)cc2)n1	–	47	–	–
Cc1ccc(NCc2ccccc2O)cc1	–	–	–	–
CCn1c(C)nc2cc(C(=O)N/N=C/c3cccc(OC)c3O)ccc21	–	40.4	–	–
Cn1ncc(Cl)c1C(=O)N/N=C/c1ccccn1	–	66	–	–
O=c1cc[nH]c2c1ccc1cccnc12	–	61	–	–
CCOCCCNc1nc(=S)[nH]c2cc(OC)c(OC)cc12	–	·	–	–
CCOc1ccc(NC(=S)N(Cc2ccc(N(C)C)cc2)Cc2ccco2)cc1	·	17	–	–
CC(=O)N1[C@@H]2c3ccc(-c4ccncc4)c(=O)n3C[C@H]1[C@H](CO)[C@H]2C(=O)NC1Cc2ccccc2C1	·	–	·	·
O=C(Cn1nc2ccccc2n1)N/N=C/c1cc([N+](=O)[O-])ccc1O	–	·	–	-86
Cc1ccc(S(=O)(=O)NC(CC(C)C)C(=O)Oc2ccc3c4c(c(=O)oc3c2)CCC4)cc1 (stereo not drawn)	–	–	–	–
Nc1c(Cl)ncnc1N/N=C/c1ccc2ccccc2n1	–	64	6.4	·
Cn1c(SSc2ccc(-c3cccnc3)n2C)ccc1-c1cccnc1	–	17	–	·
CN1CCN(Cc2cc(Cl)c3cccnc3c2OC(=O)c2cccs2)CC1	–	·	–	–
CC1(C)CCC(=NNC(N)=S)CC1	–	21	–	·
O=C(O)/C=C/c1ccc(S(=O)(=O)Nc2ccccc2C(=O)Nc2ccc(F)cc2)cc1	–	47	–	–
CC(=O)c1ccc(NC(=O)CCCCCn2nnc3ccccc3c2=O)cc1	–	–	–	–
CN(C)CCP(=O)(c1ccccc1)c1ccccc1	–	–	–	–
